Screening results: PubChem, National Center for Advancing Translational Sciences (NCATS)
Compounds with a hit are over-represented: about 19% of the library has one in this group of screens.
TDP1 cell CPT: DT40-hTDP1 cell growth loss with CPT. AID 686979. Potency, µM (titrated, usually from 46.2 µM), actives largely listed as inhibitors. chicken DT40 Tdp1-/-;hTDP1 cells + 20 nM CPT, ATP luminescence, 48 h. 420,000 compounds, 12% hits; also: nearly all actives have a fitted effect of over 55% in size
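Chicken DT40 Tdp1-/- cells complemented with human TDP1, 400 cells/well, exposed to compounds plus 20 nM camptothecin for at least 48 h at 37 C; viability read as ATP content by CellTiter-Glo luminescence.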
RORg inh: blocks mouse ROR gamma transcriptional activity. P51450. Potency, µM (highest dose often 53.6 µM), hits mostly inhibitors. Drosophila S2 Gal4-RORgamma UAS-luciferase reporter, 20 h. 310,000 compounds, 5.4% hits; also: nearly all actives have a fitted effect of over 60% in size
Target sequence (P51450 whole entry, looked up, the tested form may be a part): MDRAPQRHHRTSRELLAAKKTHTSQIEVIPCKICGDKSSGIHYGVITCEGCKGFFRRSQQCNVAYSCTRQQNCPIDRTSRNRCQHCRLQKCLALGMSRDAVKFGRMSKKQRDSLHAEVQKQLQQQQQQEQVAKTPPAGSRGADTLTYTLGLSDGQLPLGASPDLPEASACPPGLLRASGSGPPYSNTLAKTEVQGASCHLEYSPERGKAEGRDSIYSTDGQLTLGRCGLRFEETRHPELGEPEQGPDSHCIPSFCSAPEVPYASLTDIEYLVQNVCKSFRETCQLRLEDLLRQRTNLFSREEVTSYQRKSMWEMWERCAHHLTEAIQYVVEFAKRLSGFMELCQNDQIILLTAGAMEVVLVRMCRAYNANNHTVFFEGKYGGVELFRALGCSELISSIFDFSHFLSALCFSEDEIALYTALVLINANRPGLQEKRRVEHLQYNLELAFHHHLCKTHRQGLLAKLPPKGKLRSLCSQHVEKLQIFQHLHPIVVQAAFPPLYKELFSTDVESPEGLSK
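Stable Schneider cell line, Gal4 DNA-binding domain fused to ROR gamma, UAS-luciferase. Cmpd 1 hr RT → CuSO4 700 uM final → 20 hr RT → luciferase reagent 10 min → luminescence.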
VP16 counter: inhibits Gal4-VP16 luciferase reporter, ROR gamma counter-screen | 310,000 compounds, 3.5% hits | Drosophila S2 Gal4-VP16 UAS-luciferase, luminescence, 20 h | Potency, µM (top dose mostly 53.6 µM), hits mostly inhibitors;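 also: Gal4-VP16 expression switched on by copper sulfate through the metallothionein promoter; nearly all actives have a fitted effect of over 50% in size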
TDP1 inh: TDP1 (human) enzyme inhibition; AID 485290; 350,000 compounds, 0.28% hits; Q9NUW8; recombinant TDP1, AlphaScreen DNA substrate cleavage; Potency, µM (series often up to 130 µM), most hits filed as inhibitors; also: nearly all actives have a fitted effect of over 40% in size
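Compounds were preincubated with Tdp1 (1 nM final) for 15 min at room temperature before substrate (15 nM final) started a 5 min reaction; beads (10 ug/ml final) were then added for 10 min before AlphaScreen detection.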
DT40 TDP1 no CPT: qHTS for Inhibitors of human tyrosyl-DNA phosphodiesterase 1 (TDP1): qHTS in cells in absence of CPT. Potency, µM (titrated, usually from 46.2 µM), hits mostly inhibitors. 420,000 compounds, 15% hits. DT40 Tdp1-/- hTDP1 cells, no CPT, ATP luminescence, 48 h; also: nearly all actives have a fitted effect of over 55% in size
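Seeded 400 DT40-hTDP1 cells/well (vehicle DMSO, no 20 nM CPT); pinned compounds; ≥48 hr at 37 °C; CellTiter-Glo luminescence as viability measure.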
Hits are given with their value. Calls follow the shape of the dose curve; as a rule, active = well fitted curve in the direction sought with a large enough effect; inconclusive = small, poorly fitted or top-dose-only effect, or another doubt; inactive = no such curve, though single readings can be large; an effect the other way counts as inactive or inconclusive.

COc1ccc(-c2nc3ccccc3c(=O)n2O)cc1 was read as TDP1 cell CPT inactive, RORg inh 12.6µM, VP16 counter inconclusive and DT40 TDP1 no CPT inactive.
For O=C(OCC1OC(n2ncc(=O)[nH]c2=O)C(OC(=O)c2ccccc2)C1OC(=O)c1ccccc1)c1ccccc1 (stereo not given) the results were TDP1 cell CPT 16.4µM, RORg inh inactive, VP16 counter inactive and DT40 TDP1 no CPT inconclusive.
`O=C(CSc1ncccn1)Nc1cccc2ccccc12` gave TDP1 cell CPT inconclusive, RORg inh inactive, VP16 counter inactive, TDP1 inh inactive and DT40 TDP1 no CPT inactive.
For Cc1cccc(-n2ncc(C(=O)N3CCOCC3)c2C2CCN(C(=O)OC(C)(C)C)CC2)c1 the results were TDP1 cell CPT inactive, TDP1 inh inactive and DT40 TDP1 no CPT inactive.
For COc1ccccc1N1CCN(C(c2cccs2)C(C)NC(=O)c2ccco2)CC1 (stereo not given) the results were TDP1 cell CPT inconclusive, RORg inh inactive, VP16 counter inactive, TDP1 inh inactive and DT40 TDP1 no CPT inconclusive.
CC1CCN(C(=O)CSc2nc(-c3ccccc3)no2)CC1 was read as TDP1 cell CPT inactive, TDP1 inh inactive and DT40 TDP1 no CPT inactive.
Screening C[C@H]1CCC(=O)N([C@H](CC#N)Cc2ccccc2)CC1 returned TDP1 cell CPT inactive, RORg inh inactive, VP16 counter inactive and DT40 TDP1 no CPT inactive.
For O=C(c1cc2ccc3cccnc3c2[nH]1)N1CCN(c2ccc(Cl)cc2)CC1 the results were TDP1 cell CPT inconclusive, TDP1 inh inactive and DT40 TDP1 no CPT inconclusive.
Screening O=C1CSC2(C(=O)N(Cc3cccc(C(F)(F)F)c3)c3ccccc32)N1c1ccc(F)c(F)c1 (stereo not given) returned TDP1 cell CPT 20.6µM, TDP1 inh inactive and DT40 TDP1 no CPT 16.4µM.
`CC(/C=C/c1ccccc1)=N/NC(=O)CCC(=O)Nc1ccccc1C` gave TDP1 cell CPT inactive, RORg inh inactive, VP16 counter inactive, TDP1 inh inactive and DT40 TDP1 no CPT inactive.
O=C(N/N=C/c1cc(Cl)cc([N+](=O)[O-])c1O)NC12CC3CC(CC(C3)C1)C2 was read as TDP1 cell CPT inconclusive, RORg inh 4µM, VP16 counter inconclusive, TDP1 inh inactive and DT40 TDP1 no CPT inconclusive.
`CCN(CC(=O)NC(=O)NCc1ccco1)Cc1nc2ccccc2c(=O)[nH]1` gave TDP1 cell CPT 4.61µM, RORg inh 0.562µM, VP16 counter 1.12µM, TDP1 inh inactive and DT40 TDP1 no CPT 4.61µM.
For O=c1cc(-c2ccccc2)[nH]c2nc3ccccc3n12 the results were TDP1 cell CPT 9.2µM, RORg inh inconclusive, VP16 counter inactive, TDP1 inh inactive and DT40 TDP1 no CPT 9.2µM.
`O=C(NC1CCN(Cc2ccccc2)CC1)C1CCN(S(=O)(=O)c2ccc(Cl)cc2)CC1` gave TDP1 cell CPT inconclusive, RORg inh inconclusive, VP16 counter inconclusive and DT40 TDP1 no CPT 16µM.
`COc1ccc(NC(=S)N2CCN(Cc3ccco3)CC2)c(OC)c1` gave TDP1 cell CPT inconclusive, RORg inh inactive, VP16 counter inactive, TDP1 inh inactive and DT40 TDP1 no CPT 13µM.
c1ccc(CN=C2CCCc3ccccc3N2)cc1 was read as TDP1 cell CPT inactive and DT40 TDP1 no CPT inconclusive.
`CC1CCC(N(CCCN)Cc2ccco2)CC1C` (stereo not given) gave TDP1 cell CPT 29µM, RORg inh inconclusive, VP16 counter inactive, TDP1 inh inactive and DT40 TDP1 no CPT 21µM.
For COc1ccc(CNC(=O)CCN2C(=S)NC(C)(C)CC2C)cc1 (stereo not given) the results were TDP1 cell CPT inactive, RORg inh inconclusive, VP16 counter inactive, TDP1 inh inactive and DT40 TDP1 no CPT inactive.
Screening COc1ccc(C/C(O)=C(\C#N)c2nc3ccccc3[nH]2)cc1OC returned TDP1 cell CPT inactive, RORg inh 11µM, VP16 counter inactive, TDP1 inh inactive and DT40 TDP1 no CPT inactive.
CCOc1cc(CNCc2ccccc2)ccc1OCC(=O)NC1CCCCC1 was read as TDP1 cell CPT 18µM, RORg inh inactive, VP16 counter inactive, TDP1 inh inactive and DT40 TDP1 no CPT 16µM.
Screening CCOC1=C2[C@@H](CN(S(=O)(=O)c3ccc(C)cc3)[C@H]2c2ccccc2Cl)[C@H]2C(=O)N(C)C(=O)[C@H]2C1 returned TDP1 cell CPT 26µM and DT40 TDP1 no CPT 16µM.
Screening COc1cc(C2C(C#N)=C(N)OC3=C2C(=O)CC(C)(C)C3)ccc1OC(=O)N1CCOCC1 (stereo not given) returned TDP1 cell CPT inactive, RORg inh inactive, VP16 counter inactive, TDP1 inh inactive and DT40 TDP1 no CPT inactive.
Screening Cc1nn(CC(C)C)c(Cl)c1C(=O)NCC(C)(C)N1CCOCC1 returned TDP1 cell CPT inactive and DT40 TDP1 no CPT inactive.
